Screens: PubChem, National Center for Advancing Translational Sciences (NCATS)
Compounds with a hit are over-represented: about 6.1% of the library has one in this group of screens.
HepG2 tox – kills HepG2 cells in TGF-b inhibitor counter-screen | 0.76% of 410,000 active | HepG2 CAGA-GFP viability, ATP luminescence, 18 h | Potency, µM (top dose mostly 46.1 µM), for inactives: at the highest dose activity change, negative = cytotoxicity, hits mostly cytotoxic
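CellTiter-Glo luminescence gave cytotoxicity after 18 hours at 37 degrees C. The cells were HepG2 CAGA-GFP in 1% FBS DMEM, stimulated with 500 pg/mL TGF-beta after compound addition. %Activity was normalised to no-cell wells (complete cell-killing) and DMSO (no toxicity), and curves were fitted and classified.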
RORgamma inh – ROR gamma (mouse) transcription inhibition; AID 2551; Potency, µM (highest dose often 53.6 µM), without a hit: at the top dose activity change, negative = inhibition, hits mostly inhibitors; P51450; Drosophila S2 Gal4-RORgamma UAS-luciferase reporter, 20 h; 5.4% of 310,000 active; further: on the % scale 0 is the no-effect control and ±100 the full control effect; nearly all actives have a fitted effect of over 60% in size
Target sequence (P51450 whole entry, looked up, the tested form may be a part): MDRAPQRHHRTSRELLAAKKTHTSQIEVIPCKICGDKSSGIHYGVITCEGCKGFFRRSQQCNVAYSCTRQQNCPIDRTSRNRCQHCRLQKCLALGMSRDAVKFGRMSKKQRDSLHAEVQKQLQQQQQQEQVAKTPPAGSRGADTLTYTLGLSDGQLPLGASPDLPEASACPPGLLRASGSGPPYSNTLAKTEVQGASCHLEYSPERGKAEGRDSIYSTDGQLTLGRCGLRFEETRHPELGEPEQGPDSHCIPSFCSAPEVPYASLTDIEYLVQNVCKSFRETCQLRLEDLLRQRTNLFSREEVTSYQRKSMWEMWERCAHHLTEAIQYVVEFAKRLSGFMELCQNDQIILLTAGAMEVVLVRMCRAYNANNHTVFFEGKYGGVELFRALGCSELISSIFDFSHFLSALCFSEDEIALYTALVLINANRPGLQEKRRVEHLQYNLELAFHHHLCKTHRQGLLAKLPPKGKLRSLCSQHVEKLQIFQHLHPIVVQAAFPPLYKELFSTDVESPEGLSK
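Luminescence from a UAS-regulated Photinus luciferase reporter in stably transfected Drosophila Schneider cells is measured; decreased signal marks ROR gamma inhibition. Fusion expression is induced by 700 uM copper sulfate for 20 hr.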
ATXN viability – cell viability loss in ATXN counter-screen. 0.49% of 400,000 active. Potency, µM (series often up to 56.7 µM), usual class: cytotoxic. AID 651635. S2 cells (HEK-293 line with an ATXN2-luciferase reporter) viability, CellTiter-Fluor protease fluorescence, 24 h; further: nearly all actives have a fitted effect of over 40% in size
ATXN2 expr inh – inhibitors of ATXN2 expression. 0.72% of 360,000 active. HEK-293 ATXN2-luciferase reporter, luminescence, 24 h. Potency, µM (doses to about 57 µM), without a hit: at the top dose activity change, negative = inhibition, actives largely listed as inhibitors; further: on the % scale 0 is the no-effect control and ±100 the full control effect; nearly all actives have a fitted effect of over 55% in size
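ATXN2-luciferase reporter cells (luciferase flanked by upstream and downstream ATXN2 gene portions) were treated 24 h at 37 °C with compounds at up to 57 uM. SteadyGlo luminescence gave expression; GF-AFC fluorescence gave viability.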
TGFb SMAD3 inh – inhibitors of TGF-b signaling; HepG2 CAGA-GFP TGF-b/SMAD3 reporter, GFP fluorescence, 18 h; TGF-beta stimulated, 500 pg/mL final; Potency, µM (series often up to 46.1 µM), without a hit: at the highest dose activity, negative = inhibition, actives largely listed as inhibitors; 1.2% of 410,000 active; AID 588855; further: on the % scale 0 is the no-effect control and ±100 the full control effect; nearly all actives have a fitted effect of over 65% in size
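Read-out: total well GFP (ex488/em500-530) summed from mean per-cell fluorescence. Cells: HEPG2 CAGA-GFP, 1% FBS DMEM, 18 h at 37 degrees C with 500 pg/mL final TGF-beta. Unstimulated wells served as the full-inhibition control; stimulated DMSO wells = 0%.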
Gal4-VP16 FLuc – Gal4-VP16 reporter inhibition counter-screen; Drosophila S2 Gal4-VP16 UAS-luciferase, luminescence, 20 h; AID 2546; 3.5% of 310,000 active; Potency, µM (titrated, usually from 53.6 µM), for the others: top-dose activity, negative = inhibition, usual class: inhibitors;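 further: Gal4-VP16 expression switched on by copper sulfate through the metallothionein promoter; on the % scale 0 is the no-effect control and ±100 the full control effect; nearly all actives have a fitted effect of over 50% in size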
* hit, by the source's call; i = inactive; ? = inconclusive; . = no result shown; [ ] = remark or other dose. The call rests on the fitted dose curve; in most records, active means well fitted curve in the direction sought with a large enough effect; inconclusive means small, poorly fitted or top-dose-only effect, or another doubt; inactive means no such curve, though single readings can be large; an effect the other way counts as inactive or inconclusive. Potency means the concentration at half of the fitted maximal effect.

SMILES | HepG2 tox | RORgamma inh | ATXN viability | ATXN2 expr inh | TGFb SMAD3 inh | Gal4-VP16 FLuc
CCc1cc(C(=O)NNC(=S)Nc2cccc(C)c2)cs1 | -20% | ? | i | 48% | 0% | -11%
O=C(NC1CCCCC1)c1ccc2c(c1)N(Cc1cccc(Cl)c1)C(=O)c1ccccc1S2(=O)=O | -21% | . | . | . | -38% | .
O=C(N/N=C/c1cc([N+](=O)[O-])ccc1O)C12CC3CC(CC(C3)C1)C2 | -4% | ? | ? | . | -17% | 0.71µM*
O=C(NC(=S)Nc1ccccc1)c1cccs1 | -11% | 5µM* | i | 112% | -18% | 8.9µM*
CCOC(=O)c1c(CSC(=N)N)n(-c2ccc(C)cc2)c2cc(Br)c(OC(C)=O)cc12 | 11µM* | ? | 25µM* | ? | 22µM* | ?
COc1c(Br)cc(Br)cc1/C=N/NC(=O)c1cccnc1 | -22% | ? | ? | ? | ? | ?
C=CCN(CC=C)c1ccc(N2C(=O)C3CCCCC3C2=O)cc1[N+](=O)[O-] (configuration not stated) | -19% | -35% | i | -22% | -19% | 22µM*
CCN(CC)S(=O)(=O)c1ccc(S(=O)(=O)N2CCC(C(=O)NC3CCN(Cc4ccccc4)CC3)CC2)cc1 | 3% | 20% | i | -19% | 0% | 3%
Cn1nnc(NC(=O)c2ccco2)n1 | 4% | 2% | i | -10% | 19% | -3%
Cc1ccc(Cn2cnc3nc4c(cc3c2=O)CCCC4)cc1 | -20% | . | i | 30% | 1% | .
CC1=CC2(O)OCCN(CCO)C2=CC1=O (configuration not stated) | 5% | 16µM* | i | -5% | -16% | 16µM*
COc1ccc(/C=N/NC(=O)c2cccnc2)c2ccccc12 | -39% | 1.3µM* | i | -39% | ? | -19%
Cc1nc(NNC(=O)c2ccc([N+](=O)[O-])cc2)cc(-c2ccccc2)n1 | -11% | 2.2µM* | ? | -1% | -12% | 7.9µM*
COc1ccccc1/C=N/NC(=O)COCC(=O)N/N=C/c1ccccc1OC | -4% | -3% | i | -12%[11.3 µM] | 21% | -5%
C/C(=N\NC(=S)NC1CCCCC1)c1cccc(Br)c1 | -3% | 2.2µM* | i | 11% | 3% | 1µM*
Cc1cc2c(c(=O)o1)C(c1cccs1)C(C#N)=C(N)O2 (configuration not stated) | 9% | 14µM* | ? | 4% | 4% | ?
CC1(Cc2ccc(OC(F)(F)F)cc2)C(=O)Nc2ccc(S(=O)(=O)NC3CCCCC3)cc21 (configuration not stated) | 11µM* | . | ? | ? | ? | .
C[C@@H]1[C@H](c2ccccc2)OCCS(=O)(=O)N1Cc1cccc(Cl)c1 | -2% | . | . | . | ? | .
CC(=O)NC(C)c1cc(Cl)c2ccccc2c1O (configuration not stated) | -1% | . | i | -6% | ? | .
CN(C)c1ccc(/C=C/c2ccnc3ccccc23)cc1C=O | -18% | . | . | . | ? | .
C#CCOCCOCCOCCNc1nc(N2CCN(C(=O)C(Cc3cc4ccccc4[nH]3)n3cc(C(N)Cc4ccc(O)cc4)nn3)CC2)nc(N2CCN(C(=O)C(Cc3cc4ccccc4[nH]3)n3cc(C(N)Cc4ccc(O)cc4)nn3)CC2)n1 (configuration not stated) | 1% | 2% | 32µM* | ? | -16% | ?
CCCCC[C@H](C)N1C[C@H](COCc2ccccc2)Oc2cc(N3CC[C@@H](N(C)C)C3)ccc2S1(=O)=O | . | . | 28µM* | ? | . | .
Cc1[nH][nH]c(=O)c1C(c1c(C)[nH][nH]c1=O)c1cn(Cc2ccc(Cl)c(Cl)c2)c2ccccc12 | -19% | -29% | ? | ? | 13µM* | ?
CC1=CC(C)(C)NC(=S)N1c1ccc(C)cc1C | -55% | 1.4µM* | i | -21% | -9% | 2.8µM*
COc1ccc2nc(NC(=O)c3cnccn3)sc2c1 | -42% | ? | i | -36% | 6% | 10µM*
SMILES | HepG2 tox | RORgamma inh | ATXN viability | ATXN2 expr inh | TGFb SMAD3 inh | Gal4-VP16 FLuc
Oc1[nH]c2c(Cl)cc(Cl)cc2c1N=NC(=S)NCC1CCCO1 (configuration not stated) | -4% | 1.3µM* | ? | 21µM* | ? | 1.1µM*
Cc1cc(C)n2nc(-c3ccc(Cl)cc3)cc2n1 | -75% | 3% | i | . | -12% | 5%
CC(O)CNc1nc2ccccc2n1-c1ncnc2sc3c(c12)CCC3 (configuration not stated) | -40% | ? | i | -27% | -7% | 14µM*
COc1ccc(-n2nc3c(c2NC(=O)C(=O)NCc2ccccc2)CSC3)cc1 | -3% | . | i | 1% | -4% | .
Cc1ccc(C)c(NC(=S)NCc2cccs2)c1 | -52% | 4µM* | i | -11% | -9% | 11µM*
O=C(CCC(=O)OCC(=O)c1ccc(-c2ccccc2)cc1)Nc1cccc2cccnc12 | 3% | 1.6µM* | i | -3% | 21% | 4µM*
CCCC(=O)Nc1nc2ccc(C(=O)OCC)cc2s1 | -17% | 27% | i | 35% | 15% | -9%
CC1=Nc2ccccc2/C1=C/c1ccc(N(C)C)cc1 | -23% | . | . | . | ? | .
Cc1cc(C(=O)COC(=O)c2ccc[nH]c2=O)c(C)n1-c1ccc(Br)cc1 | -25% | -27% | i | 15% | -24% | 0.4µM*
Cc1cc(C(=O)Nc2ccccc2N2CCOCC2)ccc1[N+](=O)[O-] | -10% | -21% | i | -4% | 0% | -7%
COc1cccc2sc3cc(C#CC4(O)CCCCC4)ccc3c(=O)c12 | 7.1µM* | . | ? | ? | 7.1µM* | .
CCc1ccc(-c2nc3c(c(SCc4ccc(F)cc4)n2)Cc2c(CO)cnc(C)c2O3)cc1 | -30% | . | i | 12% | -30% | .
O=C(NC(=S)Nc1ccc2c(c1)OCCO2)c1cccc2ccccc12 | -12% | 10µM* | i | 8% | 2% | ?
COc1ccc(-c2csc(NC(=S)NC(=O)c3cc4ccccc4o3)n2)cc1Br | 0% | -16% | ? | -8% | 0% | -5%
CCC(=O)C1=C(c2ccc(F)cc2)N(C(=O)CC)n2cnnc2S1 | -85% | . | . | . | ? | .
COc1ccccc1CNc1ccc(-c2nc(C(C)C)no2)cc1[N+](=O)[O-] | 0% | . | ? | 62% | -8% | .
COc1ccccc1C(=O)NNC(=O)c1cccc(F)c1 | -51% | 10µM* | i | ? | -24% | 10µM*
CCc1ccc(NC(=O)c2sc3nc(C)cc(C)c3c2NC(=O)c2ccccc2)cc1 | -6% | . | i | 10% | 24% | .
COC(=O)c1c(NC(=O)COc2ccc(OC)cc2)sc2c1CCC(C)C2 (configuration not stated) | -100% | . | ? | ? | 13µM* | .
Cc1nc2sccn2c1CN1CCOc2ccc(CN3C[C@@H](C)O[C@@H](C)C3)cc2C1 | . | . | i | . | . | .
